Assay results reported in ChEMBL document CHEMBL1201862, “PubChem BioAssay data set” (2004).
In all, about 57,000 […] went through this assay and about 2,500 (4.4%) were called active. Cut-off read from the data, not from the text of the source: active = GI50 up to about 1.1 µM and inactive = higher. The list is a sample of the results. Measured potencies and affinities stand elsewhere.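 Tested at 5 concentrations; 48 h exposure; 96-well plates; endpoints linearly interpolated, else capped at highest concentration. GI50 marks 50% less growth.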

The substances below were run on OVCAR-5 (assay: NCI tumour cell line growth inhibition, 48 h).
For “mu-(1,7-nanodiamine-N,N')bis-(cis-aminedichloroplatimum (II)), CHEMBL2146215”, the GI50 was > 100 µM.
Substance CISPLATIN, CHEMBL11359 has a GI50 of 4.51 µM.
Work on “[Bis(aminomethyl)pentamethylenesilane]dichloropaltinum(II), CHEMBL2146202” yielded a GI50 of 3.38 µM.
“[Bis(aminomethyl)ethylmethylsilane]tetrachloroplatinum(IV), CHEMBL2146192” showed a GI50 of 6.49 µM.
“[Bis(aminomethyl)pentamethylenesilane]tetrachloropaltinum(IV), CHEMBL2146204” showed a GI50 of 6.27 µM.
“cis-Bis[[(trimethylsilyl)methyl]amino]tetrachloroplatinum(IV), CHEMBL2146191” showed a GI50 of 30.3 µM.
For “[Bis(aminomethyl)dimethylsilane]tetrachloroplatinum(IV), CHEMBL2146190”, the GI50 was 7.29 µM.
“[Bis(aminomethyl)dimethylsilane]dichloroplatinum (II), CHEMBL2146201” gave a GI50 of 30.5 µM.
Work on “[Bis(aminomethyl)tetramethylenesilane]dichloropaltinum(II), CHEMBL2146205” yielded a GI50 of 7.55 µM.
Work on “[Bis(aminomethyl)tetramethylenesilane]tetrachloropaltinum(IV), CHEMBL2146189” yielded a GI50 of 4.22 µM.
